Experimental data as given in the supplement of paper PMC12282887.
± gives the standard deviation of the averaged measurements.

Assays:
Assay in all cases: promoter activity interaction Z-score (Lux/OD deviation from empty-vector control); higher = stronger promoter induction by the compound
[1] = system: E. coli BW25113 acrABp lux reporter
In short: (§1)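 Four 1:2 dilutions of each compound were tested in biological duplicates on E. coli BW25113 carrying low-copy luxCDABE promoter reporters, either wild type or deleted for one of three genes. Cultures of 40 µl LB Lennox in 384-well plates were kept at 37°C and read for OD600 and luminescence every 30 min for 12 h. Integration windows were 0–8 h for wild type and 1–9 h for deletion strains, and wells under 10% of the median growth value were discarded. The score is a Z-transformed residual of growth-normalised luminescence relative to a control fit.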

[2] = system: E. coli BW25113 marRABp lux reporter
In short: as §1

[3] = system: E. coli BW25113 micFp lux reporter
In short: as §1

[4] = system: E. coli BW25113 ompFp lux reporter
In short: as §1

[5] = system: E. coli BW25113 robp lux reporter
In short: as §1

[6] = system: E. coli BW25113 soxSp lux reporter
In short: as §1

[7] = 17.8 µg/ml, genetic background: wild type
[8] = 17.8 µg/ml, genetic background: ΔmarA
[9] = 17.8 µg/ml, genetic background: Δrob
[10] = 17.8 µg/ml, genetic background: ΔsoxS
[11] = 35.7 µg/ml, genetic background: wild type
[12] = 35.7 µg/ml, genetic background: ΔmarA
[13] = 35.7 µg/ml, genetic background: Δrob
[14] = 35.7 µg/ml, genetic background: ΔsoxS
[15] = 71.3 µg/ml, genetic background: wild type
[16] = 71.3 µg/ml, genetic background: ΔmarA
[17] = 71.3 µg/ml, genetic background: Δrob
[18] = 71.3 µg/ml, genetic background: ΔsoxS
[19] = 142.7 µg/ml, genetic background: wild type
[20] = 142.7 µg/ml, genetic background: ΔmarA
[21] = 142.7 µg/ml, genetic background: Δrob
[22] = 142.7 µg/ml, genetic background: ΔsoxS

Structure (SMILES): O=C(/C=C/C=C/c1ccc2c(c1)OCO2)N1CCCCC1 [Piperine]
- promoter activity interaction Z-score [1, 7]: 0.246 ± 0.24
- promoter activity interaction Z-score [1, 8]: 2.16 ± 0.78
- promoter activity interaction Z-score [1, 9]: -0.45 ± 0.37
- promoter activity interaction Z-score [1, 10]: -0.228 ± 0.025
- promoter activity interaction Z-score [1, 11]: -0.267 ± 0.27
- promoter activity interaction Z-score [1, 12]: -0.218 ± 0.58
- promoter activity interaction Z-score [1, 13]: -0.35 ± 0.11
- promoter activity interaction Z-score [1, 14]: -0.339 ± 0.26
- promoter activity interaction Z-score [1, 15]: 0.114 ± 0.35
- promoter activity interaction Z-score [1, 16]: 1.19 ± 0.28
- promoter activity interaction Z-score [1, 17]: -0.349 ± 0.35
- promoter activity interaction Z-score [1, 18]: -0.246 ± 0.6
- promoter activity interaction Z-score [1, 19]: -0.023 ± 0.22
- promoter activity interaction Z-score [1, 20]: 0.484 ± 0.7
- promoter activity interaction Z-score [1, 21]: -0.275 ± 0.24
- promoter activity interaction Z-score [1, 22]: 0.0345 ± 0.17
- promoter activity interaction Z-score [2, 7]: -0.274 ± 0.019
- promoter activity interaction Z-score [2, 8]: -0.301 ± 0.051
- promoter activity interaction Z-score [2, 9]: -0.434 ± 0.098
- promoter activity interaction Z-score [2, 10]: -0.317 ± 0.29
- promoter activity interaction Z-score [2, 11]: -0.476 ± 0.17
- promoter activity interaction Z-score [2, 12]: -0.752 ± 0.41
- promoter activity interaction Z-score [2, 13]: -0.43 ± 0.21
- promoter activity interaction Z-score [2, 14]: -0.378 ± 0.24
- promoter activity interaction Z-score [2, 15]: -0.335 ± 0.037
- promoter activity interaction Z-score [2, 16]: -0.48 ± 0.25
- promoter activity interaction Z-score [2, 17]: -0.399 ± 0.2
- promoter activity interaction Z-score [2, 18]: -0.463 ± 0.46
- promoter activity interaction Z-score [2, 19]: -0.425 ± 0.28
- promoter activity interaction Z-score [2, 20]: -0.375 ± 0.13
- promoter activity interaction Z-score [2, 21]: -0.33 ± 0.27
- promoter activity interaction Z-score [2, 22]: -0.0869 ± 0.48
- promoter activity interaction Z-score [3, 7]: 0.0366 ± 0.31
- promoter activity interaction Z-score [3, 8]: -0.191 ± 0.14
- promoter activity interaction Z-score [3, 9]: 0.0158 ± 0.19
- promoter activity interaction Z-score [3, 10]: -0.381 ± 0.062
- promoter activity interaction Z-score [3, 11]: -0.332 ± 0.016
- promoter activity interaction Z-score [3, 12]: -0.0943 ± 0.12
- promoter activity interaction Z-score [3, 13]: 0.0827 ± 0.3
- promoter activity interaction Z-score [3, 14]: -0.204 ± 0.038
- promoter activity interaction Z-score [3, 15]: 0.0474 ± 0.091
- promoter activity interaction Z-score [3, 16]: -0.151 ± 0.15
- promoter activity interaction Z-score [3, 17]: -0.00444 ± 0.34
- promoter activity interaction Z-score [3, 18]: -0.417 ± 0.16
- promoter activity interaction Z-score [3, 19]: 0.0188 ± 0.37
- promoter activity interaction Z-score [3, 20]: 0.0457 ± 0.14
- promoter activity interaction Z-score [3, 21]: -0.043 ± 0.02
- promoter activity interaction Z-score [3, 22]: -0.135 ± 0.14
- promoter activity interaction Z-score [4, 7]: -0.0829 ± 0.54
- promoter activity interaction Z-score [4, 8]: -1.35 ± 0.34
- promoter activity interaction Z-score [4, 9]: -0.822 ± 0.25
- promoter activity interaction Z-score [4, 10]: -0.433 ± 0.063
- promoter activity interaction Z-score [4, 11]: -0.415 ± 0.064
- promoter activity interaction Z-score [4, 12]: -1.08 ± 0.24
- promoter activity interaction Z-score [4, 13]: -0.634 ± 0.12
- promoter activity interaction Z-score [4, 14]: -0.567 ± 0.14
- promoter activity interaction Z-score [4, 15]: -0.476 ± 0.17
- promoter activity interaction Z-score [4, 16]: -1.71 ± 0.16
- promoter activity interaction Z-score [4, 17]: -0.778 ± 0.1
- promoter activity interaction Z-score [4, 18]: -1.09 ± 0.28
- promoter activity interaction Z-score [4, 19]: -0.342 ± 0.011
- promoter activity interaction Z-score [4, 20]: -0.966 ± 0.094
- promoter activity interaction Z-score [4, 21]: -0.486 ± 0.29
- promoter activity interaction Z-score [4, 22]: -0.548 ± 0.51
- promoter activity interaction Z-score [5, 7]: 0.172 ± 0.75
- promoter activity interaction Z-score [5, 8]: -0.36 ± 0.095
- promoter activity interaction Z-score [5, 9]: 0.172 ± 1.4
- promoter activity interaction Z-score [5, 10]: -0.316 ± 0.4
- promoter activity interaction Z-score [5, 11]: 0.097 ± 0.42
- promoter activity interaction Z-score [5, 12]: -1.12 ± 0.12
- promoter activity interaction Z-score [5, 13]: -0.276 ± 0.084
- promoter activity interaction Z-score [5, 14]: -0.113 ± 0.51
- promoter activity interaction Z-score [5, 15]: -0.241 ± 0.27
- promoter activity interaction Z-score [5, 16]: -0.584 ± 0.63
- promoter activity interaction Z-score [5, 17]: 0.349 ± 1.6
- promoter activity interaction Z-score [5, 18]: -0.312 ± 0.18
- promoter activity interaction Z-score [5, 19]: 1.83 ± 1.8
- promoter activity interaction Z-score [5, 20]: 0.000795 ± 0.15
- promoter activity interaction Z-score [5, 21]: 0.186 ± 0.23
- promoter activity interaction Z-score [5, 22]: 0.201 ± 0.43
- promoter activity interaction Z-score [6, 7]: 0.109 ± 0.15
- promoter activity interaction Z-score [6, 8]: -0.193 ± 0.12
- promoter activity interaction Z-score [6, 9]: 0.0591 ± 0.33
- promoter activity interaction Z-score [6, 10]: -0.222 ± 0.045
- promoter activity interaction Z-score [6, 11]: -0.168 ± 0.034
- promoter activity interaction Z-score [6, 12]: -0.0932 ± 0.073
- promoter activity interaction Z-score [6, 13]: 0.0518 ± 0.4
- promoter activity interaction Z-score [6, 14]: -0.0694 ± 0.036
- promoter activity interaction Z-score [6, 15]: 0.0967 ± 0.17
- promoter activity interaction Z-score [6, 16]: -0.245 ± 0.091
